Experiment in all cases: DAPPL (digital affinity profiling via proximity ligation, sequencing); 10 mM Tris-HCl pH 7.5, 50 mM NaCl, 1 mM DTT, 4% glycerol, room temperature, 30 min; GST-TFs on glutathione beads, 16-mer random dsDNA library, 0.1% formaldehyde crosslink after washing; high values mean tight binding
Holding throughout (conditions): protein: recombinant; tags: N-terminal GST; dsDNA, one strand shown

The target of one experiment is T1, FLI1 (Homo sapiens, UniProt Q01543 1-452).
T1 sequence: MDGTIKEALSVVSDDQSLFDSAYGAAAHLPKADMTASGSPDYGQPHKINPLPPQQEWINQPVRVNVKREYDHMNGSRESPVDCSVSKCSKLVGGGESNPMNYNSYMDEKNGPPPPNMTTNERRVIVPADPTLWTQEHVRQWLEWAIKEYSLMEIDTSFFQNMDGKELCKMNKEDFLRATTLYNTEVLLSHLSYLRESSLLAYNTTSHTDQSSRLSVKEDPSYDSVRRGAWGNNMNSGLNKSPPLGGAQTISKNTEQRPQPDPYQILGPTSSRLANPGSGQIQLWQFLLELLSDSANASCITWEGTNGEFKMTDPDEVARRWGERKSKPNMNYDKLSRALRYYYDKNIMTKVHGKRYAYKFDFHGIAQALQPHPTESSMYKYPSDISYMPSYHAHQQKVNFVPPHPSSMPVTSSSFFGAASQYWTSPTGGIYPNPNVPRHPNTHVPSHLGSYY
An outline of the steps:
(§1)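 After expression in yeast as GST fusions, human transcription factors were bound to glutathione beads, DNA-barcoded and mixed with a tag-only sample. The pools were incubated with 200 nmole of a 16-mer random double-stranded DNA library in Tris/NaCl/DTT/glycerol buffer (30 min, room temperature), washed and crosslinked with 0.1% formaldehyde. Proximity ligation with BsaI/T4 ligase ran for 1 h at 37 °C, before PCR amplification and sequencing on an Illumina NextSeq500. Binding signal is a hexamer's read frequency for a factor divided by its frequency for the tag-only sample.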

For another experiment, the target named is T2, ELK1 (Homo sapiens, UniProt P19419 1-428).
T2 sequence: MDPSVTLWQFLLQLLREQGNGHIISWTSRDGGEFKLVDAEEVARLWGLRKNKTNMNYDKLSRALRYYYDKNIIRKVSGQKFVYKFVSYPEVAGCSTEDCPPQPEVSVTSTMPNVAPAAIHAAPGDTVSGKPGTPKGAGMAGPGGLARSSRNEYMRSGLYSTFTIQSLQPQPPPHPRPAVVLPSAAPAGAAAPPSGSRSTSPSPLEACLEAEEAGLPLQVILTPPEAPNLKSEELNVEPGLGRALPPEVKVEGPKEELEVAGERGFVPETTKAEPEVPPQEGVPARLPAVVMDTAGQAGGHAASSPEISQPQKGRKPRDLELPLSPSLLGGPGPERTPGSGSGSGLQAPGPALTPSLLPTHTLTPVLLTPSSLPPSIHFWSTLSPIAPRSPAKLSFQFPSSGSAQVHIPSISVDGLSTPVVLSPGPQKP
An outline of the steps:
as §1

The target in the next experiment is T3, GABPA (Homo sapiens, UniProt Q06546 1-454).
T3 sequence: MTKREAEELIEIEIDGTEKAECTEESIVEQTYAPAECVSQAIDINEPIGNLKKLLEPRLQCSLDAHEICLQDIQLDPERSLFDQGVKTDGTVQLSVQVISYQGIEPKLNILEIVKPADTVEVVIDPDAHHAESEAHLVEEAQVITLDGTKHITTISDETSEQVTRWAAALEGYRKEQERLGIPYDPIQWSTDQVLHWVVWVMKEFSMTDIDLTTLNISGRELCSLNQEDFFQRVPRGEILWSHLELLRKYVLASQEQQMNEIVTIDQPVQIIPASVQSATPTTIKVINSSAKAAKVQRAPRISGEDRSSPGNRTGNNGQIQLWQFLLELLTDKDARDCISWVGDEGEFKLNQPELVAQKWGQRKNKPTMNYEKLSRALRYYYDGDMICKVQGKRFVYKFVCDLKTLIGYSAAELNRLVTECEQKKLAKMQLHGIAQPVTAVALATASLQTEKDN
Put shortly: as §1

Another experiment deals with T4, ERG (Homo sapiens, UniProt P11308 1-479).
T4 sequence: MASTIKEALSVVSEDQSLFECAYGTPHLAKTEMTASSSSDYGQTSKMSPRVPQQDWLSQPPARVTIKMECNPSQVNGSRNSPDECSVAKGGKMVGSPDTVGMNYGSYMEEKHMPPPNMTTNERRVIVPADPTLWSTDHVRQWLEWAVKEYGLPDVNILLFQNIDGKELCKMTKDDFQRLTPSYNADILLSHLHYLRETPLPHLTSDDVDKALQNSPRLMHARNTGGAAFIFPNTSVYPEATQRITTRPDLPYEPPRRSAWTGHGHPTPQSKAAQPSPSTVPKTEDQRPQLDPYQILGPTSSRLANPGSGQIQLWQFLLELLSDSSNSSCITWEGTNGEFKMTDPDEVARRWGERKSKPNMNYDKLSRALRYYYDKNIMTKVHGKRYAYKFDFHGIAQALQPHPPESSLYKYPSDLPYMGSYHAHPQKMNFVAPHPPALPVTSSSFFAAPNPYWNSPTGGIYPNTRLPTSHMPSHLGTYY
An outline of the steps:
as §1

The next experiment addresses ELF1 (Homo sapiens, UniProt P32519 1-619). Put shortly: as §1
The target in a further experiment is T5, EHF (Homo sapiens, UniProt Q9NZC4 1-300).
T5 sequence: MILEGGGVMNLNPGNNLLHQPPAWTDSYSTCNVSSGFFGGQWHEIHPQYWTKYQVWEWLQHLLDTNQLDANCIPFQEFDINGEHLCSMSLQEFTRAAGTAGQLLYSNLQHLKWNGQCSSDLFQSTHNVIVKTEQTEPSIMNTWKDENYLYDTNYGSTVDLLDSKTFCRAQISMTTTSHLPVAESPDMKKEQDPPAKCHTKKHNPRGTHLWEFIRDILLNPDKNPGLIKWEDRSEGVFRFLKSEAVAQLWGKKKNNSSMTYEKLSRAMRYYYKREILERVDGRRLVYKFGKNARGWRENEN
Put shortly: as §1

A further experiment deals with SPI1 (Homo sapiens, UniProt P17947 1-270). An outline of the steps: as §1
The target of the next experiment is SPIB (Homo sapiens, UniProt Q01892 1-262). Put shortly: as §1
Another experiment deals with T6, ELK3 (Homo sapiens, UniProt P41970 1-407).
T6 sequence: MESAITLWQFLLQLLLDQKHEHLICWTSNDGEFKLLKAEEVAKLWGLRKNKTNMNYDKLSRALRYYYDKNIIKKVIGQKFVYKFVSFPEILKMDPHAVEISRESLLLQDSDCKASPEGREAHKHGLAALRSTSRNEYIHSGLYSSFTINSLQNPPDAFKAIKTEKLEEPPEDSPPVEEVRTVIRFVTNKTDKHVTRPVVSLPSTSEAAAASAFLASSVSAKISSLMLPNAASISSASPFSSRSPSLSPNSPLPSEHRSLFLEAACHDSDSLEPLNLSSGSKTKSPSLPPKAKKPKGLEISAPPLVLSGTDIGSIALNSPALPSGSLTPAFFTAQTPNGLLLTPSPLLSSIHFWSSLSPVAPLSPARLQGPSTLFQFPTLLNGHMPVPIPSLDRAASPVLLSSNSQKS
Put shortly:
as §1

Experimental findings from PMC7862700, “An all-to-all approach to the identification of sequence-specific readers for epigenetic DNA modifications on cytosine” are described below.

Sequence of SPIB (Q01892 whole entry): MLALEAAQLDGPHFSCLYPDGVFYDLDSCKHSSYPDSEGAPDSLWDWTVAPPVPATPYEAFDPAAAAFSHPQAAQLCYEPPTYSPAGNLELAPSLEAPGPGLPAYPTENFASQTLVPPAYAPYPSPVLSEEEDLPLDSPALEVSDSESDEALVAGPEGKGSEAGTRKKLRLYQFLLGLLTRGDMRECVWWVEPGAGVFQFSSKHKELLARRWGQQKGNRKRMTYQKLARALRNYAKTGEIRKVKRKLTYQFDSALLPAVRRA
Sequence of ELF1 (P32519 whole entry): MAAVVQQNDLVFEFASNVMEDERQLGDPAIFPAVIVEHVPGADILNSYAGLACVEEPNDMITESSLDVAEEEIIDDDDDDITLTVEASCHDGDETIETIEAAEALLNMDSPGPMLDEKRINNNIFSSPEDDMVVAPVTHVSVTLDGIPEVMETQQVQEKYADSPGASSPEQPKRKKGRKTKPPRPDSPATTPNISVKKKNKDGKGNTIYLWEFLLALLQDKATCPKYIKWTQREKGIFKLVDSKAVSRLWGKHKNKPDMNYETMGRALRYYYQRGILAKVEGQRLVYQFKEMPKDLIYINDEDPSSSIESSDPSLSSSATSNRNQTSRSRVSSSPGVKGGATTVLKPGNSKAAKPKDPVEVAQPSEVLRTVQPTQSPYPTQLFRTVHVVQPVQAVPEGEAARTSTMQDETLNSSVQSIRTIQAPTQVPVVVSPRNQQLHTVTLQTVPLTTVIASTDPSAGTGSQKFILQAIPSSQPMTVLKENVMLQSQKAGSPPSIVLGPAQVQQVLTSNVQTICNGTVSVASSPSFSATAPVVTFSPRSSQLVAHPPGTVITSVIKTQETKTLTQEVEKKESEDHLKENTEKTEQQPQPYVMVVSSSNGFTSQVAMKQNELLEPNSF

On to TCTCTG, for which the binding signal in the experiment with FLI1 was 1.67 fold enrichment (6-mer frequency, TF over GST control); with ELK1 it was 1.67 fold enrichment (6-mer frequency, TF over GST control); in the experiment with GABPA, 1.47 fold enrichment (6-mer frequency, TF over GST control); in the experiment with ERG, 1.56 fold enrichment (6-mer frequency, TF over GST control); in the experiment with ELF1 it was 1.66 fold enrichment (6-mer frequency, TF over GST control); with EHF, 1.62 fold enrichment (6-mer frequency, TF over GST control). Further, the binding signal was 1.52 fold enrichment (6-mer frequency, TF over GST control) with SPI1; 1.5 fold enrichment (6-mer frequency, TF over GST control) in the experiment with SPIB; 1.52 fold enrichment (6-mer frequency, TF over GST control) with ELK3.

For the sequence TCTATC, the binding signal is 1.25 fold enrichment (6-mer frequency, TF over GST control) in the experiment with FLI1; 1.27 fold enrichment (6-mer frequency, TF over GST control) in the experiment with ELK1; 1.21 fold enrichment (6-mer frequency, TF over GST control) with GABPA; 1.21 fold enrichment (6-mer frequency, TF over GST control) with ERG; 1.25 fold enrichment (6-mer frequency, TF over GST control) with ELF1; 1.19 fold enrichment (6-mer frequency, TF over GST control) with EHF. For the same sequence, the binding signal was 1.22 fold enrichment (6-mer frequency, TF over GST control) with SPI1; 1.17 fold enrichment (6-mer frequency, TF over GST control) in the experiment with SPIB; 1.37 fold enrichment (6-mer frequency, TF over GST control) in the experiment with ELK3.

Take GATTCA: the binding signal with FLI1 was 1.11 fold enrichment (6-mer frequency, TF over GST control); in the experiment with ELK1, 1.15 fold enrichment (6-mer frequency, TF over GST control); with GABPA, 1.17 fold enrichment (6-mer frequency, TF over GST control); in the experiment with ERG, 1.11 fold enrichment (6-mer frequency, TF over GST control); in the experiment with ELF1, 1.17 fold enrichment (6-mer frequency, TF over GST control); in the experiment with EHF, 1.18 fold enrichment (6-mer frequency, TF over GST control). Further, the binding signal with SPI1 is 1.16 fold enrichment (6-mer frequency, TF over GST control); with SPIB, 1.04 fold enrichment (6-mer frequency, TF over GST control); with ELK3, 1.1 fold enrichment (6-mer frequency, TF over GST control).

CCCGCA: the binding signal was 1.23 fold enrichment (6-mer frequency, TF over GST control) in the experiment with FLI1; 1.2 fold enrichment (6-mer frequency, TF over GST control) with ELK1; 1.25 fold enrichment (6-mer frequency, TF over GST control) with GABPA; 1.15 fold enrichment (6-mer frequency, TF over GST control) with ERG; 1.29 fold enrichment (6-mer frequency, TF over GST control) in the experiment with ELF1; 1.29 fold enrichment (6-mer frequency, TF over GST control) in the experiment with EHF. Besides, the binding signal with SPI1 was 1.22 fold enrichment (6-mer frequency, TF over GST control); with SPIB, 1.29 fold enrichment (6-mer frequency, TF over GST control); with ELK3, 1.25 fold enrichment (6-mer frequency, TF over GST control).

For AATGCG, the binding signal with FLI1 was 1.24 fold enrichment (6-mer frequency, TF over GST control); with ELK1 it was 1.27 fold enrichment (6-mer frequency, TF over GST control); in the experiment with GABPA it was 1.27 fold enrichment (6-mer frequency, TF over GST control); in the experiment with ERG it was 1.23 fold enrichment (6-mer frequency, TF over GST control); with ELF1, 1.21 fold enrichment (6-mer frequency, TF over GST control); with EHF it was 1.32 fold enrichment (6-mer frequency, TF over GST control). In addition, the binding signal in the experiment with SPI1 is 1.58 fold enrichment (6-mer frequency, TF over GST control); in the experiment with SPIB, 1.31 fold enrichment (6-mer frequency, TF over GST control); with ELK3 it was 1.29 fold enrichment (6-mer frequency, TF over GST control).

In the case of CCACTT, the binding signal with FLI1 was 1.86 fold enrichment (6-mer frequency, TF over GST control); with ELK1, 1.86 fold enrichment (6-mer frequency, TF over GST control); with GABPA, 1.81 fold enrichment (6-mer frequency, TF over GST control); with ERG, 2.02 fold enrichment (6-mer frequency, TF over GST control); in the experiment with ELF1 it was 1.85 fold enrichment (6-mer frequency, TF over GST control); with EHF, 1.93 fold enrichment (6-mer frequency, TF over GST control). In addition, the binding signal was 2.41 fold enrichment (6-mer frequency, TF over GST control) with SPI1; 1.74 fold enrichment (6-mer frequency, TF over GST control) with SPIB; 1.83 fold enrichment (6-mer frequency, TF over GST control) in the experiment with ELK3.

ATAGAA: the binding signal is 1.02 fold enrichment (6-mer frequency, TF over GST control) in the experiment with FLI1; 1.04 fold enrichment (6-mer frequency, TF over GST control) in the experiment with ELK1; 1.04 fold enrichment (6-mer frequency, TF over GST control) with GABPA; 1.06 fold enrichment (6-mer frequency, TF over GST control) with ERG; 1.05 fold enrichment (6-mer frequency, TF over GST control) with ELF1; 1.07 fold enrichment (6-mer frequency, TF over GST control) with EHF. For the same sequence, the binding signal in the experiment with SPI1 was 1.16 fold enrichment (6-mer frequency, TF over GST control); with SPIB, 1.08 fold enrichment (6-mer frequency, TF over GST control); with ELK3 it was 1.13 fold enrichment (6-mer frequency, TF over GST control).

Regarding TCATCC, the binding signal is 1.4 fold enrichment (6-mer frequency, TF over GST control) in the experiment with FLI1; 1.38 fold enrichment (6-mer frequency, TF over GST control) in the experiment with ELK1; 1.39 fold enrichment (6-mer frequency, TF over GST control) with GABPA; 1.36 fold enrichment (6-mer frequency, TF over GST control) with ERG; 1.41 fold enrichment (6-mer frequency, TF over GST control) with ELF1; 1.38 fold enrichment (6-mer frequency, TF over GST control) with EHF. The binding signal was 1.34 fold enrichment (6-mer frequency, TF over GST control) with SPI1; 1.34 fold enrichment (6-mer frequency, TF over GST control) with SPIB; 1.43 fold enrichment (6-mer frequency, TF over GST control) in the experiment with ELK3.
